Reference: PubChem BioAssay (Tox21)
Inconclusive results are not listed. Calls of active or inactive are those of the source. Unless noted, the call rests on the fitted dose curve; in most records, active means well fitted curve in the direction sought with a large enough effect in the repeat runs; inconclusive means weak or mixed curves; inactive means no such curve, though single readings can be large; an effect the other way counts as inactive or inconclusive.

Tests used:
[1] = qHTS assay to identify small molecule antagonists of the estrogen related receptor (ERR) signaling pathway from Tox21 library - cell viability counter screen (AID 1224834); further: nearly all actives have a fitted effect of over 30% in size
In short: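 Seeded ERR cells were rested 6 h at 37 C/5% CO2 before compounds, positive and negative controls or DMSO were added. Incubation continued for 17.5 h, and viability was then quantified by CellTiter-Fluor fluorescence.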

[2] = biological target: Luciferin 4-monooxygenase (Photinus pyralis) (UniProt P08659); test: qHTS assay to identify small molecule inhibitors of firefly luciferase (AID 1224835); further: nearly all actives have a fitted effect of over 25% in size
Sequence of Luciferin 4-monooxygenase (Photinus pyralis) (P08659 whole entry, looked up): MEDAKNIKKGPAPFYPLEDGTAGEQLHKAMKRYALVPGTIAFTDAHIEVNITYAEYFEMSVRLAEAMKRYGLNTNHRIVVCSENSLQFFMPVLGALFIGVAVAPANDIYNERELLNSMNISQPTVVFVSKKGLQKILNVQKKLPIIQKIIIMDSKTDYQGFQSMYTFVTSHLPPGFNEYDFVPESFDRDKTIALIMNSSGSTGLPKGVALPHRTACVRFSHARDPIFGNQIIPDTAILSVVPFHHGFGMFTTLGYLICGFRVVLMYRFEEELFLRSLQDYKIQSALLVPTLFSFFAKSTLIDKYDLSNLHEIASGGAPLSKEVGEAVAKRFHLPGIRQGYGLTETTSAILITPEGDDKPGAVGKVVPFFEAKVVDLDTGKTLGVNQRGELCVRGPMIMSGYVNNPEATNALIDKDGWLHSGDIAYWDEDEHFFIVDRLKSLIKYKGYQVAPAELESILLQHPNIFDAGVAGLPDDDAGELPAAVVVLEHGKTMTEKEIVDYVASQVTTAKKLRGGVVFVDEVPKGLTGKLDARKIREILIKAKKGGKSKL
In short: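 Inhibition of purified Photinus luciferase is measured by luminescence. Substrate levels (D-luciferin, ATP) sit at their KM values. Each compound is tested in a concentration series.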

[3] = qHTS assay to identify small molecule agonists of the constitutive androstane receptor (CAR) signaling pathway - cell viability counter screen (AID 1224836); further: nearly all actives have a fitted effect of over 45% in size
In short: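 23 h treatment, 37 C, 5% CO2. Cell line: HepG2 stably expressing hCAR with a CYP2B6-2.2kb construct. Co-treatment: PK11195, 0.75 uM final. Read-out: CellTiter-Fluor fluorescence intensity.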

[4] = qHTS assay to identify small molecule antagonists of the constitutive androstane receptor (CAR) signaling pathway - cell viability counter screen (AID 1224837); further: nearly all actives have a fitted effect of over 45% in size
In short: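 To flag cytotoxic false antagonists, HepG2 hCAR/CYP2B6-2.2kb cells were treated 23 hr with 15-concentration compound series and 50 nM CITCO at 37 C/5% CO2; CellTiter-Fluor fluorescence was the measured end point.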

[5] = biological target: Nuclear receptor subfamily 1 group I member 3 (Homo sapiens) (UniProt Q14994); test: qHTS assay to identify small molecule antagonists of the constitutive androstane receptor (CAR) signaling pathway (AID 1224838);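 further: HepG2 cells stably expressing hCAR with CYP2B6 luciferase reporter stimulated by CITCO; nearly all actives have a fitted effect of over 40% in size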
Sequence of Nuclear receptor subfamily 1 group I member 3 (Homo sapiens) (Q14994 whole entry, looked up): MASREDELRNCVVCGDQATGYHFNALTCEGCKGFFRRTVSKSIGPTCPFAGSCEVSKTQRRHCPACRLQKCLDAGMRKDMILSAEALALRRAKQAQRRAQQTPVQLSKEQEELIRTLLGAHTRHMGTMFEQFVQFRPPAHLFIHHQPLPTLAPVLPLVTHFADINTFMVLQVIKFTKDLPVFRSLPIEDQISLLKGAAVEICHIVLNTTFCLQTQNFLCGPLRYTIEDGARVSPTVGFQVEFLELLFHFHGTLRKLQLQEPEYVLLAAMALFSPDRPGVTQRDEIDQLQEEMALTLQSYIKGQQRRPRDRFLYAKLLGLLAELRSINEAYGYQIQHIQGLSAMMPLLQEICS
In short: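 Human hepatoma HepG2 cells expressing hCAR and a CYP2B6 promoter (2.2 kb) luciferase construct; compound titration (15 points) with 50 nM CITCO final, 24 h at 37 C/5% CO2; luminescence via ONE-Glo after 30 min at room temperature.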

[6] = biological target: Nuclear receptor subfamily 1 group I member 3 (Homo sapiens) (UniProt Q14994); test: qHTS assay to identify small molecule agonists of the constitutive androstane receptor (CAR) signaling pathway (AID 1224839);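 further: HepG2 cells stably carrying human CAR and a CYP2B6 luciferase reporter; nearly all actives have a fitted effect of over 15% in size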
In short: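 Compounds tested at 15 concentrations on HepG2 cells stably harbouring hCAR and CYP2B6-2.2kb reporter constructs, co-treated with PK11195 (0.75 uM final), 24 h at 37 C; luminescent reporter signal quantified.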

[7] = qHTS assay to identify small molecule antagonists of the estrogen related receptor signaling pathway with the pleiotropic PPARgamma coactivator (PGC) from Tox21 10K library - cell viability counter screen (AID 1224840; active means well fitted cell-killing curve with a large enough effect in the repeat runs, not every such curve was filed as active; further: nearly all actives have a fitted effect of over 40% in size)
In short: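 Seeded PGC/ERR cells (2,000/well, 6 h, 37 C/5% CO2) get compound by pin tool; 17.5 h incubation at 37 C; CellTiter-Fluor added, 30 min, fluorescence measured.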

[8] = biological target: Thyrotropin receptor (Homo sapiens) (UniProt P16473); test: qHTS assay to identify small molecule agonists of the thyroid stimulating hormone receptor (TSHR) signaling pathway (AID 1224843; calls by dose curve; further: nearly all actives have a fitted effect of over 45% in size; further: potency means the concentration at half of the fitted maximal effect)
Sequence of Thyrotropin receptor (Homo sapiens) (P16473 whole entry, looked up): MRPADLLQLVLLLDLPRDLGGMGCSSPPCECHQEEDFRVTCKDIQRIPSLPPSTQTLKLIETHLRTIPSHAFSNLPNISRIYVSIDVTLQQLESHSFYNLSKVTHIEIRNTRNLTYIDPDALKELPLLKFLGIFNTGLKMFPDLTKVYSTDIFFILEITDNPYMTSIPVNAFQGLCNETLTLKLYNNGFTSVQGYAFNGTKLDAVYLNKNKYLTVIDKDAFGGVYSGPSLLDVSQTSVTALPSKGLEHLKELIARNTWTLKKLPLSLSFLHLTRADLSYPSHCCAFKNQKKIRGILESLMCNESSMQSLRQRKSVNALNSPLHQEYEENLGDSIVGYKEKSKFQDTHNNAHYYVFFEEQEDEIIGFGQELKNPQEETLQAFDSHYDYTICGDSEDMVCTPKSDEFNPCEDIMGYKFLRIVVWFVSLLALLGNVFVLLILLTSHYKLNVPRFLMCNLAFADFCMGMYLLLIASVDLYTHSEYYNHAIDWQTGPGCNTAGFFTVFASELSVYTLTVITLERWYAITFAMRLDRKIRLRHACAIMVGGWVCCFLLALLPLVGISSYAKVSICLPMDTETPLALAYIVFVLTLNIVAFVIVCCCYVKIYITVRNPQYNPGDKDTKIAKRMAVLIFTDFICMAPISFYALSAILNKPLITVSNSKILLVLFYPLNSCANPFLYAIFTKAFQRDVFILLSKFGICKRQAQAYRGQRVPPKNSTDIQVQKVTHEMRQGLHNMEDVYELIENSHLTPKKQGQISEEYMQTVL
In short: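 Agonist activity read as cAMP rise via d2/cryptate HTRF competition, 1 h room-temperature detection, in HEK293 cells expressing TSHR. Fifteen-point titrations, each run in triplicate, with a 30 min room-temperature incubation beforehand.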

[9] = qHTS assay to identify small molecule agonists of the hypoxia (HIF-1) signaling pathway - cell viability counter screen (AID 1224844; calls by dose curve; further: nearly all actives have a fitted effect of over 50% in size)
In short: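 HRE-bla ME-180; 0.5% dFBS; cpd 17 h, 37C, 5% CO2; CellTiter-Glo lum., 30 min RT, post-FRET read, same wells.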

[10] = qHTS assay to identify small molecule agonists of H2AX (AID 1224845; active means well fitted activation curve with a large enough effect in the signal ratio in the repeat runs, not every such curve was filed as active; the % refers to the signal ratio)
In short: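 Phospho-H2AX Ser139 measured by HTRF (ex 320 nm; em 665 and 620 nm) after 24 hr antibody incubation. Compounds, 15 concentrations, 0.76% DMSO, were applied to CHO-K1 cells for 3hr at 37C before lysis.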

[11] = qHTS assay to identify small molecule agonists of the hypoxia (HIF-1) signaling pathway (AID 1224846; active means well fitted activation curve with a large enough effect in the signal ratio in the repeat runs, not every such curve was filed as active; the % refers to the signal ratio)
In short: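 Reporter induction in HRE-bla ME-180 cells is taken as agonism: cells sit 5 hrs after plating, receive compounds or DMSO only, incubate 17 hrs at 37C under 5% CO2, and are loaded with CCF4-AM for beta-lactamase FRET measurement.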

[12] = qHTS assay to identify small molecule agonists of H2AX - cell viability counter screen (AID 1224847; calls by dose curve; further: top concentration of the series differs between compounds; nearly all actives have a fitted effect of over 30% in size)
In short: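 Compounds tested at 15 concentrations were incubated 3 hr at 37C with wild-type CHO-K1 cells; cellular ATP-based luminescence (CellTiter-Glo) indicated viability.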

[13] = qHTS RealTime-Glo MT Cell Viability Assay in HepG2 cells - 24 hour (AID 1224867); further: nearly all actives have a fitted effect of over 50% in size
In short: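 Compound treatment began 5 h after plating HepG2 cells (600/well) with NanoLuc luciferase and prosubstrate. Plates stayed at 37 C for 40 h; luminescence was captured at six time points, 0 h through 40 h.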

[14] = qHTS RealTime-Glo MT Cell Viability Assay in HEK293 cells - 32 hour (AID 1224868); further: top concentration of the series differs between compounds; nearly all actives have a fitted effect of over 50% in size
In short: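 Quantitative high-throughput screen of the Tox21 10K library in HEK293: cells and RealTime-Glo reagents plated together, compound added at 5 h, luminescence monitored through 40 h at 37 C.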

[15] = A CellTox Green Cytotoxicity Assay to monitor cytotoxicity in HEK293 cells - 0 hour (AID 1224869); further: nearly all actives have a fitted effect of over 50% in size
In short: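 Tox21 screen in HEK293: membrane-impermeant cyanine dye fluoresces on binding dead-cell DNA; compound pinned 5 h post-seeding, plates held at 37 C, signal read repeatedly through 40 h.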

[16] = qHTS assay to identify small molecule antagonists of the estrogen related receptor signaling pathway with the pleiotropic PPARgamma coactivator (PGC) from Tox21 10K library (AID 1224841; call rule not given here)
In short: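 Test chemicals dissolved in DMSO were applied to pre-incubated (6 h) PGC/ERR cells at 2,000 cells/well for an 18 h, 37 C treatment; reporter luminescence was then read using One-Glo.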

[17] = qHTS assay to identify small molecule agonists of the estrogen related receptor signaling pathway with the pleiotropic PPARgamma coactivator (PGC) from Tox21 10K library (AID 1224842); further: nearly all actives have a fitted effect of over 15% in size
In short: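 Luminescence from One-Glo (30 min, room temperature) measured after PGC/ERR cells had 18 h at 37 C with pinned compound (23 nL in DMSO). Cells had been seeded at 2,000 per well and pre-incubated 6 h.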

[18] = qHTS assay to identify small molecule agonists of the estrogen related receptor (ERR) signaling pathway from Tox21 library (AID 1224849; calls by dose curve; further: nearly all actives have a fitted effect of over 15% in size); details: ERR reporter cell line, ONE-Glo luciferase, 18 h; at 92.4 µM (top of the series) unless noted
In short: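 Tox21 compounds tested for ERR agonism in an NTP reporter cell line: 18 h treatment at 37 C, then ONE-Glo luminescence.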

[19] = qHTS assay to identify small molecule antagonists of the estrogen related receptor (ERR) signaling pathway from Tox21 library (AID 1224848); further: nearly all actives have a fitted effect of over 50% in size; further: potency means the concentration at half of the fitted maximal effect
In short: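 Luciferase luminescence (ONE-Glo, 30 min room temperature) was the read-out. Cells of the NTP-supplied ERR line, 2,000 per well, were given 6 h at 37 C before compound addition in DMSO and 18 h exposure at 37 C.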
On the % scale 0 is the no-effect control and ±100 the full control effect.

CCCCCCCCCCCCCCCCCC(=O)OCC(CC)CCCC (stereo not given)
inactive: Potency [1] | Potency [2] | Potency [3] | Potency [4] | Potency [5] | Potency [6] | Potency [7] | Potency [8] | Potency [9] | Potency [10] | outcome [11] | Potency [12] | Potency [13] | Potency [14] | Potency [15]

COc1ccc(-c2cc(C(F)F)nn2-c2ccc(S(N)(=O)=O)cc2)cc1F
inactive: Potency [1] | Potency [2] | Potency [3] | Potency [4] | Potency [5] | Potency [6] | Potency [7] | Potency [16] | Potency [17] | Potency [9] | Potency [10] | outcome [11] | Potency [12] | activity change, positive = activation [18] -17.4% [at 42.5 µM] | Potency [13] | Potency [15]

Cc1ccc(Cl)cc1N
inactive: Potency [1] | Potency [2] | Potency [3] | Potency [4] | Potency [5] | Potency [6] | Potency [7] | Potency [8] | Potency [9] | Potency [10] | outcome [11] | Potency [12] | Potency [13] | Potency [14] | Potency [15]

C=CCOC(=O)COCCC(C)C
inactive: Potency [1] | Potency [2] | Potency [3] | Potency [4] | Potency [5] | Potency [6] | Potency [7] | Potency [8] | Potency [9] | Potency [10] | outcome [11] | Potency [12] | Potency [13] | Potency [14] | Potency [15]

CCCCC[C@H](O)/C=C/[C@H]1[C@H](O)CC(=O)[C@@H]1C/C=C\CCCC(=O)O
active: Potency [8] 0.0266 µM
inactive: Potency [1] | Potency [2] | Potency [3] | Potency [4] | Potency [5] | Potency [6] | Potency [7] | Potency [9] | Potency [10] | outcome [11] | Potency [12] | Potency [13] | Potency [14] | Potency [15]

COC(OC)OC
inactive: Potency [1] | Potency [2] | Potency [3] | Potency [4] | Potency [5] | Potency [6] | Potency [7] | Potency [8] | Potency [9] | Potency [10] | outcome [11] | Potency [12] | Potency [13] | Potency [14] | Potency [15]

O=C1OC[C@H](Cc2cccc(O)c2)[C@H]1Cc1cccc(O)c1
inactive: Potency [1] | Potency [2] | Potency [3] | Potency [4] | Potency [5] | Potency [6] | Potency [7] | Potency [8] | Potency [9] | Potency [10] | outcome [11] | Potency [12] | Potency [13] | Potency [14] | Potency [15]

COc1cc(NC(C)CCCN)c2ncccc2c1 (stereo not given)
inactive: Potency [1] | Potency [2] | Potency [3] | Potency [4] | Potency [5] | Potency [6] | Potency [7] | Potency [17] | Potency [8] | Potency [9] | Potency [10] | Potency [12] | Potency [19] | activity change, positive = activation [18] -9.72% [at 42.5 µM] | Potency [13] | Potency [14] | Potency [15]

OCC(CO)n1cnc(-c2ccc(F)cc2)c1-c1ccnc(Oc2ccccc2)n1
inactive: Potency [1] | Potency [2] | Potency [3] | Potency [4] | Potency [5] | Potency [6] | Potency [7] | Potency [17] | Potency [8] | Potency [9] | Potency [10] | outcome [11] | Potency [12] | Potency [13] | Potency [14] | Potency [15]
active: Potency [19] 27.3 µM
